From PubChem BioAssay (NCATS)
Where “and” joins values, the source holds several entries; their conditions need not be identical. Identical values can stand only once. Records with an inconclusive call do not appear. Calls of active or inactive are those of the source. Unless noted, the call rests on the fitted dose curve; in most records, active means well fitted curve in the direction sought with a large enough effect; inconclusive means small, poorly fitted or top-dose-only effect, or another doubt; inactive means no such curve, though single readings can be large; an effect the other way counts as inactive or inconclusive.

Legend:
[1] = Cell Viability - Jurkat (AID 426;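 active means dose-dependent loss of cell ATP signal giving a full or clear fitted curve, ranked by lower potency value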;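 further: potency means the concentration at half of the fitted maximal effect; cells exposed to compound for 40 hours at 37 °C before ATP read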); conditions: qHTS
Outline: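 Seed 5000 Jurkat E6-1 cells/well; add compound; incubate 40 hr at 37 °C; add CellTiter-Glo; wait 20 min at room temperature; read luminescence. Fit concentration-response with Hill equation for AC50.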

[2] = Cell Viability - HUV-EC-C (AID 542); conditions: HUV-EC-C endothelial cell viability, qHTS; series mostly up to 92.2 µM;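 further: cells exposed to compound for 40 hours; on the % scale 0 is the no-effect control and ±100 the full control effect; nearly all actives have a fitted effect of over 35% in size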
Outline: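 Decrease in cellular ATP, quantified by luciferase luminescence, reflects toxicity in normal human vascular endothelial HUV-EC-C cells given compound for 40 hr in complete culture medium. Values are AC50s from concentration-response curves.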

[3] = Cell Viability - H-4-II-E (AID 543); conditions: H-4-II-E rat hepatoma viability; series mostly up to 92.2 µM;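 further: cells exposed to compound for 40 hours; on the % scale 0 is the no-effect control and ±100 the full control effect; nearly all actives have a fitted effect of over 35% in size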
Outline: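 Here, cytotoxicity is measured in the rat hepatoma line H-4-II-E as loss of intracellular ATP after 40 hr compound treatment, detected by luciferase luminescence.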

[4] = Cell Viability - LYMP2-008 (AID 980); conditions: LYMP2-008 lymphoblastoid cell viability, qHTS; series mostly up to 92.2 µM;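 further: cells exposed to compound for 24 h at 37 °C; on the % scale 0 is the no-effect control and ±100 the full control effect; nearly all actives have a fitted effect of over 60% in size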
Outline: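 Acute cytotoxicity is scored as concentration-dependent loss of cellular ATP in a human lymphoblastoid line after 24 hr treatment at 37 C. ATP is quantified by luciferase luminescence.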

[5] = Cell Viability - LYMP2-010 (AID 981); conditions: LYMP2-010 lymphoblastoid cell viability, qHTS; series mostly up to 92.2 µM;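 further: cells exposed to compound for 24 hours at 37 °C; on the % scale 0 is the no-effect control and ±100 the full control effect; nearly all actives have a fitted effect of over 55% in size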
Outline: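 Acute toxicity is scored as a concentration-dependent loss of cellular ATP in human lymphoblastoid cells after 24 hr compound exposure in complete medium. Tetraoctylammonium bromide is the positive control.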

[6] = Cell Viability - LYMP2-014 (AID 983); conditions: LYMP2-014 lymphoblastoid cells, viability qHTS; series mostly up to 92.2 µM;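 further: cells exposed to compound for 24 h at 37 °C; plate controls were DMSO only for no effect and 92 µM tetraoctylammonium bromide for full effect; nearly all actives have a fitted effect of over 50% in size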
Outline: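 Decrease in intracellular ATP after 24 hr treatment at 37 C, measured by luciferase luminescence, indicated cytotoxicity. Concentration-response data were fitted with the standard Hill equation to give AC50.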

[7] = Cell Viability - LYMP2-016 (AID 984); conditions: LYMP2-016 lymphoblastoid cell viability, qHTS; series mostly up to 92.2 µM;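 further: cells exposed to compound for 24 hours at 37 °C; on the % scale 0 is the no-effect control and ±100 the full control effect; nearly all actives have a fitted effect of over 55% in size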
Outline: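 qHTS, 1536-well: 2500 LYMP2-016 cells/well, 5 hr 37 C, compound added, 24 hr 37 C, CellTiter-Glo 30 min RT, luminescence. Tetraoctylammonium bromide positive control. AC50 via Hill fit.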

[8] = Cell Viability - LYMP2-018 (AID 985); conditions: LYMP2-018 lymphoblastoid cells, viability (qHTS); series mostly up to 92.2 µM;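 further: compound exposure lasted 24 hr at 37 °C; plate controls were DMSO only for no effect and tetraoctylammonium bromide at 92 µM for full effect; nearly all actives have a fitted effect of over 50% in size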
Outline: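 Acute cytotoxicity is scored as a concentration-dependent drop in intracellular ATP after 24 hr exposure of the lymphoblastoid line in complete culture medium, measured by luciferase luminescence. Potency is expressed as AC50 from Hill modelling.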

[9] = Cell Viability - LYMP2-020 (AID 986); conditions: series mostly up to 92.2 µM;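 further: cells exposed to compound for 24 h at 37 °C; plate controls were DMSO only for no effect and tetraoctylammonium bromide at 92 µM for full effect; nearly all actives have a fitted effect of over 55% in size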
Outline: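 Acute cytotoxicity in a human lymphoblastoid line is scored as a concentration-dependent fall in cellular ATP after 24 hr at 37 C in complete medium. The positive control is tetraoctylammonium bromide, and potency is given as Hill-fit AC50.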

[10] = Cell Viability - LYMP2-022 (AID 987); conditions: LYMP2-022 lymphoblastoid cell viability; series mostly up to 92.2 µM;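 further: 0% = DMSO alone and full effect = tetraoctylammonium bromide at 92 µM; nearly all actives have a fitted effect of over 55% in size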
Outline: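 Acute toxicity in a human lymphoblastoid line is scored as decreased intracellular ATP after 24 hr compound treatment at 37 C. ATP is measured by CellTiter-Glo luminescence; curves are fitted with the Hill equation to give AC50.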

[11] = Cell Viability - LYMP2-026 (AID 989); conditions: LYMP2-026 lymphoblastoid cell viability, qHTS; series mostly up to 92.2 µM;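 further: cells exposed to compound for 24 h at 37 °C; on the % scale 0 is the no-effect control and ±100 the full control effect; nearly all actives have a fitted effect of over 50% in size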
Outline: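 Concentration-dependent loss of intracellular ATP in human lymphoblastoid cells after 24 hr at 37 C, quantified by luciferase luminescence. AC50 derived from standard Hill equation.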

[12] = Cell Viability - LYMP1-002 - Assay at 24 hr (AID 993); conditions: LYMP1-002 lymphoblastoid cells viability; series mostly up to 92.2 µM; further: on the % scale 0 is the no-effect control and ±100 the full control effect
Outline: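 qHTS, LYMP1-002 lymphoblastoid, 24 h cpd, 37 C, CellTiter-Glo ATP luminescence; AC50 via Hill eq.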

[13] = target: Estrogen receptor (Homo sapiens) (UniProt P03372); experiment: qHTS assay for small molecule agonists of estrogen receptor alpha signaling (AID 588514; calls by dose curve;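 further: 0% = vehicle only and 100% = reference agonist; nearly all actives have a fitted effect of over 70% in size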); conditions: ER-alpha-UAS-bla HEK293, beta-lactamase ratio, 18 h; series mostly up to 76.8 µM
Chain of Estrogen receptor (Homo sapiens) (P03372 whole entry, looked up): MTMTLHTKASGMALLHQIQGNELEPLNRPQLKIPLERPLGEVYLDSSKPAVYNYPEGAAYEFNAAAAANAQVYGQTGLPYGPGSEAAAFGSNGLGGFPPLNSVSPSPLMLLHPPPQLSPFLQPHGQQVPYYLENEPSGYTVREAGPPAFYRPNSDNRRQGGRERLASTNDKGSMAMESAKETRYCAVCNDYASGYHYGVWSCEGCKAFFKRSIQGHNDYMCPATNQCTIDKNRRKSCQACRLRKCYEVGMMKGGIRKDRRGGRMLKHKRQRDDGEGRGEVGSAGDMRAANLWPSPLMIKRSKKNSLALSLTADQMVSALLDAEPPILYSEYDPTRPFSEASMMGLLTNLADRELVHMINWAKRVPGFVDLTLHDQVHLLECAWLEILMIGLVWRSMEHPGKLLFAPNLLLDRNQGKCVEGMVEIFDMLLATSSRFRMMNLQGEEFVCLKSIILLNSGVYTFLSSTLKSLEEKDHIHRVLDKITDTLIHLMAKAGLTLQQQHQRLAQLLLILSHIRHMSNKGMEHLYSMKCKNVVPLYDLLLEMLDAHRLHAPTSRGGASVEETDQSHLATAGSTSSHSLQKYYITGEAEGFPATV
Outline: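 Reporter-gene assay. […] controls beta-lactamase in HEK 293 GripTite cells; after 18 hrs with compound, CCF4 substrate is added for 2 hrs and fluorescence is read.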

[14] = target: Glucocorticoid receptor (Homo sapiens) (UniProt P04150); experiment: qHTS assay for small molecule antagonists of glucocorticoid receptor signaling (AID 588533; active means well fitted inhibition curve with a large enough effect in the signal ratio, with a control signal flat, not every such curve was filed as active; the % refers to the signal ratio; further: on the % scale 0 is the no-effect control and ±100 the full control effect); conditions: HeLa MMTV-bla, GRE beta-lactamase ratio, antagonist mode, 18 h; series mostly up to 76.8 µM
Chain of Glucocorticoid receptor (Homo sapiens) (P04150 whole entry, looked up): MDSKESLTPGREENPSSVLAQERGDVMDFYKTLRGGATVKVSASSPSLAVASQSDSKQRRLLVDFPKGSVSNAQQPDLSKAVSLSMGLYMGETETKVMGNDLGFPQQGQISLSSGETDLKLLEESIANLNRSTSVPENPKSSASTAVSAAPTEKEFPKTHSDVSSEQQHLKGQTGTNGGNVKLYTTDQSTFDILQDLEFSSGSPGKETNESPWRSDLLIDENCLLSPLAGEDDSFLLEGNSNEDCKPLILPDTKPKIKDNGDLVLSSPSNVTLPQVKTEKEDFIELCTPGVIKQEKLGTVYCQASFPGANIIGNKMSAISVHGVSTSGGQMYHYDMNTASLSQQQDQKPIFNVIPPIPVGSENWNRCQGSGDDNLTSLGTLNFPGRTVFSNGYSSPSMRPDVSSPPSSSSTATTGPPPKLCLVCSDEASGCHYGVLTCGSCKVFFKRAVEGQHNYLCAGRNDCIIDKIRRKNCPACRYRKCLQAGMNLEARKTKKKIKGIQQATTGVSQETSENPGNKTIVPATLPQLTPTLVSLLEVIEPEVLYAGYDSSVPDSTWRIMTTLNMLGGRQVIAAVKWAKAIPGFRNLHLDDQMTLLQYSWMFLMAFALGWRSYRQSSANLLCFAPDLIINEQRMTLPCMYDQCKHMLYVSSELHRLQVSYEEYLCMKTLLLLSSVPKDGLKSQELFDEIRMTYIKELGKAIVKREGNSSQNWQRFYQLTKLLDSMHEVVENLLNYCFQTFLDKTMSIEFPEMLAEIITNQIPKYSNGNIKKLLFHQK
Outline: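 Antagonist-mode qHTS: compound titrations added to GRE-bla HeLa cells, then dexamethasone 2 nM final; 18 h, 37 C. CCF4 FRET fluorescence normalized to dexamethasone and DMSO; IC50 from Hill fit.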

[15] = target: Thyroid hormone receptor beta (Homo sapiens) (UniProt P10828); experiment: qHTS assay for small molecule agonists of thyroid hormone receptor beta signaling (AID 588545; calls by dose curve;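 further: 0% = DMSO only and 100% = 10 nM T3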); conditions: TR-UAS-bla GripTite HEK 293, beta-lactamase ratio, agonist mode, 18 h, percent of T3 response, DMSO as zero; series mostly up to 76.7 µM
Chain of Thyroid hormone receptor beta (Homo sapiens) (P10828 whole entry, looked up): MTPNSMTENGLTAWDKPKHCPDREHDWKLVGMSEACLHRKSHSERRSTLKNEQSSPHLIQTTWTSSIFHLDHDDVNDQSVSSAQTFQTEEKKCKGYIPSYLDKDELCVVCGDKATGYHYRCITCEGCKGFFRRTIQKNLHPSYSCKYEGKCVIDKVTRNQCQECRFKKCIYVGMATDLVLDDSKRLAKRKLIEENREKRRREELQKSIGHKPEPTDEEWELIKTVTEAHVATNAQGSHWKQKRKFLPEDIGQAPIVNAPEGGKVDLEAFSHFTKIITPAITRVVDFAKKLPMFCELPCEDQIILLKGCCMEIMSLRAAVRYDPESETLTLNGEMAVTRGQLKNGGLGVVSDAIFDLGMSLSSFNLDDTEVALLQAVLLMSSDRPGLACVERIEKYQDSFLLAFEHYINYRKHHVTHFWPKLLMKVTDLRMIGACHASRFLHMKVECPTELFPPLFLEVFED
Outline: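 TR-UAS-bla GripTite HEK 293 cells (2500/well, medium with 2% charcoal/dextran FBS) were treated in agonist mode for 18 h at 37 C, titrated. Beta-lactamase was read by CCF4 ratio after 2 h; normalized to 10 nM T3 (100%) and DMSO, Hill-fitted for EC50 and efficacy.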

[16] = qHTS assay for small molecule disruptors of the mitochondrial membrane potential - 5 hr assay (AID 651755; calls by dose curve; further: on the % scale 0 is the no-effect control and ±100 the full control effect; nearly all actives have a fitted effect of over 40% in size); conditions: JC-1-type ratio dye; series mostly up to 92.2 µM
Outline: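 HepG2 cells (2,000/well), attached overnight, exposed to compound 5 hr at 37C, then Mito-MPS dye 30 min. Fluorescence read for monomers (490/535 nm) and aggregates (540/590 nm).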

[17] = target: Nuclear receptor ROR-gamma (Homo sapiens) (UniProt P51449); experiment: qHTS assay for small molecule antagonists of the retinoid-related orphan receptor gamma (ROR-gamma) signaling pathway (AID 651802); conditions: ROR-gamma antagonist cell reporter assay; series mostly up to 92.2 µM;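 further: CHO cells with doxycycline-induced ROR-gamma expression; luciferase reporter luminescence driven by ROR response element; on the % scale 0 is the no-effect control and ±100 the full control effect; nearly all actives have a fitted effect of over 60% in size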
Chain of Nuclear receptor ROR-gamma (Homo sapiens) (P51449 whole entry, looked up): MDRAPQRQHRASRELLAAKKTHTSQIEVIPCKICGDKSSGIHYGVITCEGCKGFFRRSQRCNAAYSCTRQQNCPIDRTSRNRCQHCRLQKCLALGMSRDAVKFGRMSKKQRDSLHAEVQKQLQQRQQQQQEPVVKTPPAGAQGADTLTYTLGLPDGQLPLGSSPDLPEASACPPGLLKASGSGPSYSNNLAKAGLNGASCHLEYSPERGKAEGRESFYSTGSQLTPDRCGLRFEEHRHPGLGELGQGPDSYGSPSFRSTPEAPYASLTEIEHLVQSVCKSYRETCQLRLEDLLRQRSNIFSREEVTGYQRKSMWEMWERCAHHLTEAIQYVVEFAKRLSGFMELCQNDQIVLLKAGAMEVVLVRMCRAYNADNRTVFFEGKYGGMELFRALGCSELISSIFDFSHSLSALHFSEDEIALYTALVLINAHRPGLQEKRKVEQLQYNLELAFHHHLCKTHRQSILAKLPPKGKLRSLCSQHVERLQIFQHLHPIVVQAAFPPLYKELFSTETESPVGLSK
Outline: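 Antagonism is scored as a fall in luminescence from a RORE-luciferase reporter in CHO cells expressing ROR under a TET-inducible promoter, measured 16hr after doxycycline induction in the presence of compound.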

[18] = target: Nuclear receptor subfamily 1 group I member 2 (Rattus norvegicus) (UniProt Q9R1A7); experiment: qHTS assay for small molecule activators of the rat pregnane X receptor (rPXR) signaling pathway (AID 651751; call rule not given here; further: 0% is about no effect); conditions: rPXR reporter cells, luciferase (One-Glo), 24 h
Chain of Nuclear receptor subfamily 1 group I member 2 (Rattus norvegicus) (Q9R1A7 whole entry, looked up): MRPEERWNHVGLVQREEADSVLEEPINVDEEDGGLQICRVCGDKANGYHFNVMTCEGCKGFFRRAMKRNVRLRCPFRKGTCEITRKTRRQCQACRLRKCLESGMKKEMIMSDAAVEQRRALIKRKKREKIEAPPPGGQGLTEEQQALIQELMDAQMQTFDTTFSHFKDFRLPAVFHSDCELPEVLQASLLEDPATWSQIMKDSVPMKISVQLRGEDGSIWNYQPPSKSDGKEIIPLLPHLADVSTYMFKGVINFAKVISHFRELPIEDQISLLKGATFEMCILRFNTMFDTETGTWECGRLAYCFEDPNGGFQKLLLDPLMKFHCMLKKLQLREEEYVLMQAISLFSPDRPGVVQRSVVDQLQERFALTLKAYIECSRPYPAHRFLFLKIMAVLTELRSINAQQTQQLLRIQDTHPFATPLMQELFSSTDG

[19] = target: Vitamin D3 receptor (Homo sapiens) (UniProt P11473); experiment: qHTS assay for small molecule antagonists of vitamin D receptor signaling (AID 588541; calls by dose curve;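 further: receptor activated by calcitriol during compound treatment; on the % scale 0 is the no-effect control and ±100 the full control effect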); conditions: HEK293T VDR-UAS-bla, beta-lactamase ratio, antagonist mode; series mostly up to 76.7 µM
Chain of Vitamin D3 receptor (Homo sapiens) (P11473 whole entry, looked up): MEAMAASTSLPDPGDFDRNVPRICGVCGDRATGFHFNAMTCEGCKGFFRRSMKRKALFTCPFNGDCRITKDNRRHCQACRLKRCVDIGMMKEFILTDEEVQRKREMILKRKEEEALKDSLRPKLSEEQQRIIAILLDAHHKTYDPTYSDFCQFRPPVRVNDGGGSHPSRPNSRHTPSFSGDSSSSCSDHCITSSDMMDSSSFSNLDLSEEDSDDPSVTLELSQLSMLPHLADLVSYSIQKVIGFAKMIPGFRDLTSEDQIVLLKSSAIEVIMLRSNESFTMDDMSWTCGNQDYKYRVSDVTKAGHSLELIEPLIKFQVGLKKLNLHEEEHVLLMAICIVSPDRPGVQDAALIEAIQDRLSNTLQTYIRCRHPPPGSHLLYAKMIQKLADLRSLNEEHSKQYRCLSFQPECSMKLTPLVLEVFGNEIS
Outline: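 VDR-UAS-bla HEK293T cells in 2% charcoal-stripped FBS were stimulated with 1-alpha,25-dihydroxyvitamin D3 (3 nM final) plus compound for 16 h at 37 C. The beta-lactamase CCF4 readout was normalized to 50 nM agonist and DMSO, and Hill fits gave IC50.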

[20] = target: Vitamin D3 receptor (Homo sapiens) (UniProt P11473); experiment: qHTS assay for small molecule agonists of vitamin D receptor signaling (AID 588543; calls by dose curve;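 further: 0% = DMSO basal and 100% = reference agonist control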); conditions: HEK293T VDR-UAS-bla, beta-lactamase ratio, 16 h; series mostly up to 76.8 µM
Outline: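 β-lactamase reporter, VDR-UAS-bla HEK293T, agonist mode. Cells plated 5 h at 37 °C, compound titration 16 h at 37 °C, CCF4 dye 2 h RT, ratio 460/530 nm. Hill fit → EC50, efficacy vs 50 nM 1α,25-(OH)2D3.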

C=C(C)C1CC=C(C)C(O)C1 (stereo unspecified)
inactive: Potency [1] > 92 µM | outcome [2] | Potency [3] | Potency [4] | Potency [5] | Potency [6] | Potency [7] | Potency [8] | Potency [9] | Potency [10] | Potency [11] | Potency [12] | Potency [13] | Potency [14] | outcome [15] | Potency [16] | Potency [17] | max response [18] 2.42%

O=C(O)c1ccccc1
inactive: Potency [1] > 92 µM | outcome [2] | Potency [3] | Potency [4] | Potency [5] | Potency [6] | Potency [7] | Potency [8] | Potency [9] | Potency [10] | Potency [11] | Potency [12] | Potency [13] | outcome [19] | outcome [20] | Potency [16] | Potency [17] | max response [18] -2.75%

C=CC(C)(CCC=C(C)C)OC(C)=O (stereo unspecified)
inactive: Potency [13] | Potency [14] | outcome [19] | outcome [20] | outcome [15] | max response [18] 1.82%

CC1=C2[C@H](/C=C(\C)C(=O)O)CC[C@@H](C)[C@H]2CC1
inactive: outcome [2] | Potency [3] | Potency [4] | Potency [5] | Potency [6] | Potency [7] | Potency [8] | Potency [9] | Potency [10] | Potency [11] | Potency [12] | Potency [14] | outcome [19] | outcome [20] | outcome [15] | max response [18] -3.01%

CCCCCCCCCCCCCC(=O)O
inactive: Potency [1] > 92 µM | outcome [2] | Potency [3] | Potency [4] | Potency [5] | Potency [6] | Potency [7] | Potency [8] | Potency [9] | Potency [10] | Potency [11] | Potency [12] | Potency [13] | Potency [14] | outcome [19] | outcome [20] | outcome [15] | Potency [16] | Potency [17] | max response [18] -0.081% and -5.28%

C=CC(=C)CCC=C(C)C
inactive: Potency [1] > 92 µM | outcome [2] | Potency [3] | Potency [4] | Potency [5] | Potency [6] | Potency [7] | Potency [8] | Potency [9] | Potency [10] | Potency [11] | Potency [12] | Potency [13] | Potency [14] | outcome [19] | outcome [20] | Potency [16] | Potency [17] | max response [18] 2.22%

COc1cc(/C=C/c2ccccc2)oc(=O)c1
inactive: Potency [1] > 92 µM | outcome [2] | Potency [4] | Potency [5] | Potency [6] | Potency [7] | Potency [8] | Potency [9] | Potency [10] | Potency [11] | Potency [12] | Potency [14] | outcome [19] | outcome [20] | outcome [15] | Potency [16] | Potency [17]

COc1ccc(/C=C/c2cc(OC)cc(=O)o2)cc1
inactive: Potency [1] > 92 µM | Potency [3] | Potency [4] | Potency [5] | Potency [6] | Potency [7] | Potency [8] | Potency [9] | Potency [10] | Potency [11] | Potency [12] | Potency [13] | outcome [19] | outcome [20] | outcome [15] | Potency [16] | Potency [17]
